Source: PubChem BioAssay
CYP2C19 activ: human CYP2C19 activators, primary screen, biochemical, luminescence | Cytochrome P450 2C19 (Homo sapiens), P33261 | recombinant CYP2C19, luciferin-H EGE luminescence; hits give high values; 0 = fully inhibited enzyme, 1 = untreated enzyme | activation factor at 5 µM | 96,000 tested, under 10 active;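 active = activation factor of at least 2 at 5 µM in the primary screen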
Target sequence (P33261 whole entry, looked up): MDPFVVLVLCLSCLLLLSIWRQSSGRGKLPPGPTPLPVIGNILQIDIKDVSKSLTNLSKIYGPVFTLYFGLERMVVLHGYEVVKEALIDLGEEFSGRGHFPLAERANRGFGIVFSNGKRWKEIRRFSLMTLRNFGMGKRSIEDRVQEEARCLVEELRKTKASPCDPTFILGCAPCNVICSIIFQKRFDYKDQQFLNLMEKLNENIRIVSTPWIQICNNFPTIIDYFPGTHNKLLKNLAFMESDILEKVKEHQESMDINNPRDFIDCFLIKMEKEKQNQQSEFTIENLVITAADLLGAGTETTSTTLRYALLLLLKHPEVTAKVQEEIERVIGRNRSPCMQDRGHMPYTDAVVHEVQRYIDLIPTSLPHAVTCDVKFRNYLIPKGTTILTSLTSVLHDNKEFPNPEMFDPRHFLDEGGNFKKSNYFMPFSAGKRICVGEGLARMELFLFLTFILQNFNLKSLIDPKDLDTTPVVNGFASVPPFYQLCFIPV
CYP2C9 activ: human CYP2C9 activators, primary screen, biochemical, luminescence. recombinant CYP2C9, luciferin-H conversion; hits give high values; factor 1 = untreated enzyme, 0 = blocked. AID 1024, 2008. 1.4% of 96,000 active. activation factor at 5 µM. Cytochrome P450 2C9 (Homo sapiens), P11712;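 active = activation factor of 2 or more for CYP2C9 at a 5 µM dose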
sEH act: soluble epoxide hydrolase activators, primary screen, biochemical, human sEH. activation, % at 2 µM. Bifunctional epoxide hydrolase 2 (Homo sapiens), P34913. purified human sEH enzymatic activity, activator screen. 0.04% of 91,000 active; in the data active = activation above about 37%
CYP2C19 inh: blockers of cytochrome P450 2C19 activity – biochemical, luminescence, ADME assay, primary screen; inhibition, % at 5 µM; CYP2C19 Supersomes, luciferin-H EGE luminescence, 30 min; AID 778, 2007; P33261; 21% of 96,000 active;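 active = CYP2C19 inhibition above a set limit at 5 µM in the primary screen, cut at about 50% in these data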
sEH inh: soluble epoxide hydrolase inhibitors, primary screen, biochemical, human sEH. Bifunctional epoxide hydrolase 2 (Homo sapiens), P34913. recombinant human sEH enzymatic activity assay. inhibition, % at 2 µM. 0.34% of 91,000 active; in the data active = inhibition above about 80%
CYP2C9 inh: blockers of cytochrome P450 2C9 activity – biochemical, luminescence, ADME assay, primary screen. inhibition, % at 5 µM. AID 777, 2007. 20% of 96,000 active. CYP2C9 Supersomes, luciferin-H conversion;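 active = blocking of liver enzyme CYP2C9 beyond about 50% at 5 µM, limit read from the data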
Of the large screens only hits and unclear results are named; the others gave an inactive call. Only some compounds are listed: those with a hit (about 27% of all), similar ones and a draw of the others.

COc1ccc(OC)c2[nH]c(=O)c(CCNC(=O)c3cc4ccccc4o3)cc12	CYP2C19 inh 63 (no result: sEH act, sEH inh)
CCCCc1ccc(NS(=O)(=O)N(C)C)cc1	CYP2C19 inh 65, CYP2C9 inh 94 (no result: sEH act, sEH inh)
CCOc1cc(-c2nn3cnnc3s2)cc(OCC)c1OCC	none
O=C(CCSc1ccc(Cl)cc1)N1CCOCC1	none (no result: CYP2C19 activ, CYP2C9 activ, CYP2C19 inh, CYP2C9 inh)
O=C(Nc1nc2c(s1)CCCC2)c1ccc(Br)s1	none (no result: sEH act, sEH inh)
CCOC(=O)C1CCCN(CC(O)COc2ccc(OC)cc2C(C)(C)C)C1 (stereo unspecified)	CYP2C9 inh 56
O=C1C=C(c2ccc(Cl)cc2)OC2(CCCC2)O1	none
Cc1cc(C)n(-c2nc(NCc3cccnc3)c3c4c(sc3n2)COC(C)(C)C4)n1	CYP2C9 inh 59
CC1=C(C(=O)OC(C)C)C(c2cccs2)n2ncnc2N1 (stereo unspecified)	none (no result: sEH act, sEH inh)
CC1(C)Cc2ccccc2C(=NCCCCCC(=O)O)N1	none (no result: CYP2C19 activ, CYP2C9 activ, CYP2C19 inh, CYP2C9 inh)
CSc1nc(N)nc(SCC(=O)C(C)(C)C)c1C#N	CYP2C9 inh 73
CCn1c(COc2ccccc2C)nnc1SCC(=O)NC1CCCC1	none
CC1CCCN(Cc2nc3c(c(=O)n(C)c(=O)n3C)n2CCCc2ccccc2)C1 (stereo unspecified)	CYP2C9 inh 62
COc1ccccc1OCC(O)Cn1nc(C)cc1C (stereo unspecified)	none (no result: CYP2C19 activ, CYP2C9 activ, CYP2C19 inh, CYP2C9 inh)
O=C(CCl)Nc1ccccc1Sc1ccccc1	CYP2C19 inh 64.3
O=C(COC(=O)CCC(=O)c1ccc2c(c1)OCCO2)NCc1ccc2c(c1)OCO2	CYP2C9 inh 80.7
COc1ccc(N(CC(=O)NCc2ccccc2OC)S(=O)(=O)c2c(C)nn(C)c2C)cc1	CYP2C19 inh 66, CYP2C9 inh 94
O=C(CSc1nc(-c2cccs2)cc(C(F)(F)F)n1)NCc1ccco1	CYP2C19 inh 62, CYP2C9 inh 79
C=CCn1c(CSCc2ccc(Cl)cc2)nnc1SCC(=O)NCc1ccccc1	CYP2C19 inh 87, CYP2C9 inh 81
O=C(NCCCn1ccnc1)c1noc2c1CCc1ccccc1-2	CYP2C19 inh 83.1, CYP2C9 inh 50.2 (no result: sEH act, sEH inh)
COc1nc2c(C)cccc2cc1-c1noc(-c2ccncc2)n1	CYP2C19 inh 63 (no result: sEH act, sEH inh)
CC(C)c1nnc(NC(=O)CCC(=O)NCc2ccco2)s1	none
O=C1OC(c2ccccc2)=C/C1=C/N1CCOCC1	none (no result: CYP2C19 activ, CYP2C9 activ, CYP2C19 inh, CYP2C9 inh)
COc1ccc(Nc2nc(N)nc(CN3CCC(Cc4ccccc4)CC3)n2)cc1	none (no result: sEH act, sEH inh)
O=C(CSc1nnc2scc(-c3ccccc3)n12)Nc1ccc2c(c1)OCCO2	CYP2C9 inh 53
Cc1cc(O)c(C(C[N+](=O)[O-])c2ccc(Cl)cc2Cl)c(=O)o1 (stereo unspecified)	CYP2C19 inh 77, CYP2C9 inh 98
Cc1cc(C)c(S(=O)(=O)Nc2ccc(O)cc2)c(C)c1	CYP2C19 inh 71
CCOc1ccc(N(CC(=O)NCc2cccc(OC)c2)S(=O)(=O)c2c(C)noc2C)cc1	CYP2C19 inh 60
Cc1cc(C)c2c(n1)sc1c(N3CCOCC3)ncnc12	none (no result: CYP2C19 activ, CYP2C9 activ, CYP2C19 inh, CYP2C9 inh)
CCCCNC(=O)C1CCCN1C(=O)NC1CCCCC1 (stereo unspecified)	none (no result: CYP2C19 activ, CYP2C9 activ, CYP2C19 inh, CYP2C9 inh)
CCOC(=O)C(NCc1ccccc1)(NC(=O)c1ccccc1)C(F)(F)F (stereo unspecified)	CYP2C19 inh 52
CS(=O)(=O)N(CC(=O)NCc1ccc2c(c1)OCO2)c1ccccc1	none
CC1(C)NC(=O)N(CCOCCOc2ccccc2)C1=O	none
O=C(CN1CCCCC1)N1CCCc2ccccc21	none
C#CCSc1nnc(-c2cc3c(C(F)(F)F)nn(C)c3s2)n1C	none
Cc1cccc(-c2nc(NCCCN3CCOCC3)c3ccccc3n2)c1	CYP2C19 inh 60.0, CYP2C9 inh 84.5
COC(=O)c1sc2ccccc2c1-n1cccc1C(=O)C(=O)Nc1ccc(F)cc1	CYP2C9 inh 99.6
CCO/N=C(/C)c1c(O)c(C)c(-c2ccccc2)n(-c2ccccc2)c1=O	none (no result: CYP2C19 activ, CYP2C9 activ, CYP2C19 inh, CYP2C9 inh)
O=C(Cn1cnc2ccccc2c1=O)c1cccs1	none
COc1ccc(Br)cc1C1CC(=O)N2CN(Cc3ccccc3)CSC2=C1C#N (stereo unspecified)	CYP2C19 inh 70, CYP2C9 inh 94
CCC(C)C(NC(=O)[C@@H](NC(=O)c1ccccc1F)C(C)C)C(=O)OC (stereo partly specified)	none
OC(Cc1nc2ccccc2[nH]1)c1ccccc1Cl (stereo unspecified)	none
O=C1C2ON(c3ccccc3)C(c3cccnc3)C2C(=O)N1c1ccc(Cl)c(Cl)c1 (stereo unspecified)	CYP2C19 inh 68
CCC(C)(C(=O)NC1CCCCC1)N(C(=O)c1cnccn1)c1c(C)n(C)n(-c2ccccc2)c1=O (stereo unspecified)	none
O=C(O)c1ccc(COc2ccc(/C=N/NC(=O)c3cccs3)cc2)cc1	none
CCc1ccc2[nH]c(=O)c(CN(CCCO)C(=O)NCc3ccccc3)cc2c1	none
Cc1cc(C)cc(NC(=O)C/C(N)=N/O)c1	none
Cc1cc(C(=O)OCC(=O)Nc2cc(S(=O)(=O)N3CCOCC3)ccc2Cl)c(C)o1	CYP2C19 inh 51.8, CYP2C9 inh 79.6
C=CCn1c(SCC(N)=O)nnc1-c1ccccc1O	none
COc1ccc(NC(=S)NCCC(c2ccccc2)c2ccccc2)c(OC)c1	CYP2C19 inh 99, CYP2C9 inh 86
Cc1ccc(NC(=O)c2oc3ccccc3c2NC(=O)c2ccc3c(c2)OCO3)cc1	CYP2C9 inh 50.7 (no result: sEH act, sEH inh)
COc1cc(C(c2sc3nc(C)nn3c2O)N2CCc3ccccc3C2)cc(OC)c1OC (stereo unspecified)	CYP2C19 inh 84 (no result: sEH act, sEH inh)
COc1ccc(CN2CCN(C(=O)CC(C)C)CC2)cc1OC	none
COc1ccc(C2N(c3cccc(Cl)c3)C(=O)C3CCCN32)cc1 (stereo unspecified)	CYP2C9 inh 66
CCC(C)Sc1nc2ccccc2n1CC(=O)O (stereo unspecified)	CYP2C9 inh 88
c1ccc(Cc2nnc3sc(-c4ccncc4)nn23)cc1	CYP2C19 inh 96.2, CYP2C9 inh 51.6
CCOC(=O)N1CCN(C(=O)CN2C(=O)CC(C)(C)S(=O)(=O)c3ccccc32)CC1	CYP2C19 inh 55
